# Several values for one entry are separate records, joined by “and”; a condition that tells them apart may be missing. Equal values may be shown once. Records with an inconclusive call do not appear. Activity calls are given as the source filed them. Unless noted, the limit is not given here; nearly all actives have AC50 up to about 26 µM.
# Columns and labels:
# [1] = growth inhibition of DIPG glioma cells, dose response, cell-based, SU-DIPG-XVII, MIPE5.0, CellTiter-Glo, qHTS (AID 1347060); settings: SU-DIPG-XVII viability, CellTiter-Glo ATP luminescence;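 as to AC50: cells exposed to compound for 48 hours before viability readout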
# [2] = growth inhibition of DIPG glioma cells, dose response, cell-based, SU-DIPG-XIII, MIPE4.0, CellTiter-Glo, qHTS (AID 1347061; cut-off not given, nearly all actives have AC50 up to about 37 µM;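 also: cells exposed to compound for 48 hours before readout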); settings: SU-DIPG-XIII viability, CellTiter-Glo ATP luminescence
# [3] = growth inhibition of DIPG glioma cells, dose response, cell-based, SU-DIPG-IV, MIPE4.0, CellTiter-Glo, qHTS (AID 1347063; cut-off not given, nearly all actives have AC50 up to about 30 µM;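 also: compound exposure lasted 48 hours before the viability readout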); settings: SU-DIPG-IV viability, CellTiter-Glo ATP luminescence
# [4] = growth inhibition of DIPG glioma cells, dose response, cell-based, SU-DIPG-XIII, MIPE5.0, CellTiter-Glo, qHTS (AID 1347064; cut-off not given, nearly all actives have AC50 up to about 23 µM;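 as to AC50: cells exposed to compound for 48 hours before the viability read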); settings: SU-DIPG-XIII viability, CellTiter-Glo ATP luminescence
# [5] = viability loss in pontine glioma line – cell-based, SU-DIPG-XXV, MIPE5.0, CellTiter-Glo, qHTS, dose response (AID 1347065); settings: CellTiter-Glo ATP luminescence;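 also: cells exposed to compound for 48 hours before ATP readout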
# [6] = JHH-DIPG-1 glioma cell viability, MIPE5.0 library, CellTiter-Glo luminescence, qHTS (AID 1347067); settings: JHH-DIPG-1 glioma viability, CellTiter-Glo ATP luminescence;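 also: cells exposed to compound for 48 hours before readout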
# [7] = SU-DIPG-XXV glioma cell viability, MIPE5.0 library, qHTS (AID 1347068; cut-off not given, nearly all actives have IC50 up to about 30 µM;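 as to IC50: cells exposed to compound for 48 hours before viability readout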)
# [8] = growth inhibition of DIPG glioma cells, dose response, cell-based, JHH-DIPG-1, MIPE4.0, CellTiter-Glo, qHTS (AID 1347062; cut-off not given, nearly all actives have AC50 up to about 27 µM); settings: JHH-DIPG-1 viability, CellTiter-Glo ATP luminescence
# [9] = SU-DIPG-VI glioma cell viability, MIPE4.0 library, CellTiter-Glo luminescence, qHTS (AID 1347066; cut-off not given, nearly all actives have AC50 up to about 30 µM;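 also: cells exposed to compound for 48 hours before readout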); settings: CellTiter-Glo ATP luminescence
# [10] = sensitizers of A549 cells to miR-34 induction, primary screen, imaging, A549 dox-inducible miR-34, nuclei and caspase counts (AID 1347080;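 active = compounds whose cell count with miR-34 switched on is under 0.7 times the count with it off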); settings: A549 miR-34 inducible, Hoechst nuclei count, 48 h
# [11] = survival rescue of mitochondrial mutant cells in low glucose, primary screen, MELAS cybrids, Rieske KO mouse fibroblasts, CellTiter-Glo (AID 1508586;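 active = mean z-score across replicates of 1.96 or higher in either the MELAS or the Rieske mutant cell line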;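 also: z relative to plate mean and SD of compound and empty wells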)
# [12] = modifiers of HSF1 nuclear foci, imaging, Selleck Cancer Library (AID 1347162; in the data active = plate-normalised HSF1 focus index below about 0.46); settings: human cells, at 10 µM; SSMD: measured here: HSF1 foci SSMD mean; cell count: measured here: cell number; plate-normalised HSF1 focus index: stronger effect = lower value
# [13] = ovarian cancer cell viability with rucaparib, profiling panel, oncology-focused library, rucaparib conditional (AID 1508598;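 active = normalized viability below 100% at a tested concentration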); settings: patient-derived ovarian cancer cells, CellTiter-Glo viability, 144 h, stronger effect = lower value
# [14] = stronger effect = lower value, cell number ratio, induced over uninduced
# [15] = measured here: relative caspase fold change +Dox/-Dox
# [16] = measured here: total cells with miR-34 induction, stronger effect = lower value
# [17] = measured here: total cells without miR-34 induction
# [18] = MELAS cybrid survival, CellTiter-Glo 48 h, stronger effect = higher value
# [19] = Rieske KO mouse fibroblast survival, CellTiter-Glo 72 h
smiles,measurement,setting,value
Nc1nc(NCCNc2ncc(-n3ccnc3)c(-c3ccc(Cl)cc3Cl)n2)ccc1[N+](=O)[O-],AC50,[1],11.8 µM (active)
same,outcome,[2],inactive
same,AC50,[3],5.26 µM (active)
same,AC50,[4],13.2 µM (active)
same,AC50,[5],8.33 µM (active)
same,AC50,[6],11.8 µM (active)
same,outcome,[7],inactive
CN(C)c1ccc(C2Nc3ccc4ccccc4c3C3=C2C(=O)CC(C)(C)C3)cc1Br (configuration not stated),outcome,[1],inactive
same,outcome,[2],inactive
same,outcome,[8],inactive
same,outcome,[9],inactive
same,outcome,[6],inactive
Cc1ccc2c(c1)C(=O)[C@]1(O)CCN(c3ccccc3)C1=N2,AC50,[1],14.8 µM (active)
same,outcome,[2],inactive
same,outcome,[8],inactive
same,outcome,[9],inactive
same,outcome,[6],inactive
same,outcome,[7],inactive
same,fold change,[10]; [14],0.934 (inactive) and 0.847 (inactive)
same,fold change,[10]; [15],0.749 and 0.315
same,cell count,[10]; [16],6020 and 6690
same,cell count,[10]; [17],6450 and 7900
same,z-score,[11]; [18],-0.292 (inactive)
same,z-score,[11]; [19],-2.56
Cc1cc(Nc2nc(N[C@@H](C)c3ccc(F)cc3)c(C#N)cc2F)n[nH]1,AC50,[1],0.934 µM (active)
same,AC50,[2],20.9 µM (active)
same,AC50,[3],5.9 µM (active)
same,AC50,[4],4.68 µM (active)
same,AC50,[5],1.32 µM (active)
same,AC50,[9],23.5 µM (active)
same,AC50,[6],5.9 µM (active)
same,IC50,[7],5.25 µM (active)
C=C1CCC2[C@](C)(CO)C(O)CC[C@]2(C)C1C/C=C1/C(=O)OCC1O (some centres not stated),AC50,[1],16.6 µM (active)
same,outcome,[2],inactive
same,outcome,[3],inactive
same,AC50,[4],16.6 µM (active)
same,AC50,[5],13.2 µM (active)
same,outcome,[9],inactive
same,AC50,[6],13.2 µM (active)
CO[C@H]1C[C@@H]2CC[C@@H](C)[C@@](O)(O2)C(=O)C(=O)N2CCCC[C@H]2C(=O)O[C@H]([C@H](C)C[C@@H]2CC[C@@H](OP(C)(C)=O)[C@H](OC)C2)CC(=O)[C@H](C)/C=C(\C)[C@@H](O)[C@@H](OC)C(=O)[C@H](C)C[C@H](C)/C=C/C=C/C=C/1C,AC50,[1],18.6 µM (active)
same,outcome,[2],inactive
same,AC50,[3],23.5 µM (active)
same,AC50,[5],16.6 µM (active)
same,AC50,[6],20.9 µM (active)
C/C=C/C[C@@H](C)C(=O)[C@H]1C(=O)N[C@@H](C(C)C)C(=O)N(C)CC(=O)N(C)[C@@H](CC(C)C)C(=O)N[C@@H](C(C)C)C(=O)N(C)[C@@H](CC(C)C)C(=O)N[C@@H](C)C(=O)N[C@H](C)C(=O)N(C)[C@@H](CC(C)C)C(=O)N(C)[C@@H](CC(C)C)C(=O)N(C)[C@@H](C(C)C)C(=O)N1C,AC50,[1],8.11 µM (active)
same,AC50,[2],18.7 µM (active)
same,AC50,[5],5.74 µM (active)
CCC(=O)N1CCN(c2ccc(-n3c(=O)ccc4cnc5ccc(-c6cnc7ccccc7c6)cc5c43)cc2C(F)(F)F)CC1,AC50,[1],0.0456 µM (active)
same,AC50,[2],1.32 µM (active)
same,AC50,[3],0.0662 µM (active)
same,AC50,[4],0.162 µM (active)
same,AC50,[5],0.0811 µM (active)
same,SSMD,[12],1.96
same,cell count,[12],7220
same,plate-normalised HSF1 focus index,[12],1.1 (inactive)
CCc1cc(-c2n[nH]c(C)c2-c2ccc3c(c2)OCCO3)c(O)cc1O,AC50,[1],18.6 µM (active)
same,AC50,[2],7.43 µM (active)
same,AC50,[3],2.64 µM (active)
same,AC50,[5],16.6 µM (active)
same,AC50,[6],20.9 µM (active)
same,IC50,[7],20.9 µM (active)
same,SSMD,[12],1.15
same,cell count,[12],5920
same,plate-normalised HSF1 focus index,[12],1.07 (inactive)
Cc1n[nH]c(C)c1Cc1sc2c(c1C(=O)N1C[C@H](O)CO1)c(=O)n(C)c(=O)n2CC(C)C,outcome,[1],inactive
same,outcome,[2],inactive
same,outcome,[3],inactive
same,outcome,[9],inactive
same,outcome,[6],inactive
same,outcome,[7],inactive
COc1cc2ncnc(Nc3cccc(Br)c3)c2cc1OC,AC50,[1],2.09 µM (active)
same,outcome,[2],inactive
same,AC50,[4],14.8 µM (active)
same,AC50,[5],16.6 µM (active)
same,AC50,[6],20.9 µM (active)
same,SSMD,[12],2.47
same,cell count,[12],7590
same,plate-normalised HSF1 focus index,[12],1.15 (inactive)
Nc1nc(=O)n([C@H]2C[C@H](O)[C@@H](CO)O2)cc1F,outcome,[1],inactive
same,outcome,[2],inactive
same,outcome,[3],inactive
same,outcome,[5],inactive
same,outcome,[9],inactive
same,outcome,[6],inactive
same,outcome,[7],inactive
CC#CCn1c(N2CCC[C@@H](N)C2)nc2c1c(=O)n(Cc1nc(C)c3ccccc3n1)c(=O)n2C,outcome,[1],inactive
same,outcome,[2],inactive
same,outcome,[4],inactive
same,outcome,[5],inactive
same,outcome,[9],inactive
same,outcome,[6],inactive
same,outcome,[7],inactive
O=S(=O)(O)CCSSCCS(=O)(=O)O,outcome,[1],inactive
same,outcome,[2],inactive
same,outcome,[4],inactive
same,outcome,[5],inactive
same,outcome,[9],inactive
same,outcome,[6],inactive
same,outcome,[7],inactive
same,fold change,[10]; [14],0.942 (inactive) and 0.926 (inactive)
same,fold change,[10]; [15],0.692 and 0.976
same,cell count,[10]; [16],8910 and 7810
same,cell count,[10]; [17],9460 and 8440
same,z-score,[11]; [18],-0.449 (inactive)
same,z-score,[11]; [19],0.587
same,viability,"[13]; at 0.000305 µM, OCI-C5x cells, with rucaparib 10 µM, 100% = cells with rucaparib alone",98.2% (active)
same,viability,"[13]; at 0.000305 µM, OCI-C5x cells, without rucaparib",108% (inactive)
same,viability,"[13]; at 0.000305 µM, OCI-P5x cells, with rucaparib 20 µM, 100% = cells with rucaparib alone",105% (inactive)
same,viability,"[13]; at 0.000305 µM, OCI-P5x cells, without rucaparib",108% (inactive)
same,viability,"[13]; at 0.00122 µM, OCI-C5x cells, with rucaparib 10 µM, 100% = cells with rucaparib alone",106% (inactive)
same,viability,"[13]; at 0.00122 µM, OCI-C5x cells, without rucaparib",106% (inactive)
same,viability,"[13]; at 0.00122 µM, OCI-P5x cells, with rucaparib 20 µM, 100% = cells with rucaparib alone",105% (inactive)
same,viability,"[13]; at 0.00122 µM, OCI-P5x cells, without rucaparib",103% (inactive)
same,viability,"[13]; at 0.00488 µM, OCI-C5x cells, with rucaparib 10 µM, 100% = cells with rucaparib alone",102% (inactive)
same,viability,"[13]; at 0.00488 µM, OCI-C5x cells, without rucaparib",103% (inactive)
same,viability,"[13]; at 0.00488 µM, OCI-P5x cells, with rucaparib 20 µM, 100% = cells with rucaparib alone",101% (inactive)
same,viability,"[13]; at 0.00488 µM, OCI-P5x cells, without rucaparib",100% (inactive)
same,viability,"[13]; at 0.0195 µM, OCI-C5x cells, with rucaparib 10 µM, 100% = cells with rucaparib alone",100% (inactive)
same,viability,"[13]; at 0.0195 µM, OCI-C5x cells, without rucaparib",107% (inactive)
same,viability,"[13]; at 0.0195 µM, OCI-P5x cells, with rucaparib 20 µM, 100% = cells with rucaparib alone",105% (inactive)
same,viability,"[13]; at 0.0195 µM, OCI-P5x cells, without rucaparib",104% (inactive)
same,viability,"[13]; at 0.0781 µM, OCI-C5x cells, with rucaparib 10 µM, 100% = cells with rucaparib alone",100% (inactive)
same,viability,"[13]; at 0.0781 µM, OCI-C5x cells, without rucaparib",104% (inactive)
same,viability,"[13]; at 0.0781 µM, OCI-P5x cells, with rucaparib 20 µM, 100% = cells with rucaparib alone",98.4% (active)
same,viability,"[13]; at 0.0781 µM, OCI-P5x cells, without rucaparib",98.9% (active)
same,viability,"[13]; at 0.313 µM, OCI-C5x cells, with rucaparib 10 µM, 100% = cells with rucaparib alone",100% (inactive)
same,viability,"[13]; at 0.313 µM, OCI-C5x cells, without rucaparib",105% (inactive)
same,viability,"[13]; at 0.313 µM, OCI-P5x cells, with rucaparib 20 µM, 100% = cells with rucaparib alone",101% (inactive)
same,viability,"[13]; at 0.313 µM, OCI-P5x cells, without rucaparib",97.9% (active)
same,viability,"[13]; at 1.25 µM, OCI-C5x cells, with rucaparib 10 µM, 100% = cells with rucaparib alone",127% (inactive)
same,viability,"[13]; at 1.25 µM, OCI-C5x cells, without rucaparib",101% (inactive)
same,viability,"[13]; at 1.25 µM, OCI-P5x cells, with rucaparib 20 µM, 100% = cells with rucaparib alone",94.1% (active)
same,viability,"[13]; at 1.25 µM, OCI-P5x cells, without rucaparib",89.9% (active)
same,viability,"[13]; at 5 µM, OCI-C5x cells, with rucaparib 10 µM, 100% = cells with rucaparib alone",116% (inactive)
same,viability,"[13]; at 5 µM, OCI-C5x cells, without rucaparib",101% (inactive)
same,viability,"[13]; at 5 µM, OCI-P5x cells, with rucaparib 20 µM, 100% = cells with rucaparib alone",90.1% (active)
same,viability,"[13]; at 5 µM, OCI-P5x cells, without rucaparib",88.4% (active)
